This passage reports growth results from PubChem BioAssay (NCI).

Molecules are shown by their SMILES. Compounds without any hit were thinned out: in the full panel of roughly 83,000, 20% have a hit.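 Negative percent growth values reflect cell death: -40 means 40% of the cells present at the start died, and -100 means all died.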 A number with no mark means an inactive call. The source made the active and inactive calls. The calls were made as follows: active = growth percent below 10; inactive = the rest.

Experiment in all cases: NCI-60 one-dose screen, 48 h (100 = growth as untreated, 0 = no growth, -100 = all killed)
What all share (details): 10 µM unless noted

The subject of experiment [1] is NCI-H23 lung.
In experiment [2] the test system is NCI-H226 lung.
For experiment [3], the system named is NCI-H322M lung.
For experiment [4], the system named is HOP-62 NSCLC.
For experiment [5], the system named is NCI-H460 lung.
Experiment [6] deals with HOP-92 NSCLC.
The test system of experiment [7] is NCI-H522 lung.
The subject of experiment [8] is A549/ATCC NSCLC.
Experiment [9] deals with 786-0 renal.
Experiment [10] relates to COLO 205 colon.

`COc1cc(-c2nc(N=Nc3c(O)[nH]c4ccc(Br)cc34)[nH]c(=O)c2C#N)cc(OC)c1OC`: the growth in [1] is 102%; in [2] it was 84.1%; in [3], 99.4%; in experiment [4], 105%; in [5], 104%; in experiment [6] it was 92.8%. Moreover, the figures for the growth in experiment [7], in experiment [8] and in [9] were 84.9%, 99.4% and 99.8%, respectively.

`Cc1nn(-c2ccc([N+](=O)[O-])cc2)c2ncnc(NCCc3ccccc3)c12`: the growth was 95.9% in experiment [1]; 97.8% in experiment [2]; 116% in experiment [3]; 102% in experiment [4]; 91.6% in experiment [5]; 91.3% in experiment [6]. For the same molecule, the growth in experiment [7] was 107%; in experiment [8] it was 99.8%; in experiment [9] it was 105%.

With `COc1ccc(/C(C#N)=C/c2cc(OC)c(OC)c(OC)c2)cc1`, the growth is 62.3% in experiment [1]; 70.6% in experiment [2]; 59.7% in [3]; 46.7% in [4]; 16.9% in [5]; 31.6% in experiment [6]. In addition, the values for the growth in [7], in [8] and in experiment [9] were 15.8%, 32.5% and 51.2%, respectively.

Take `CCN(CC)CCOc1ccc(/C(=C(/C)c2ccccc2)c2ccc(OC(C)=O)cc2)cc1`: the growth was 95.7% in [1]; 105% in [2]; 100% in experiment [3]; 106% in experiment [4]; 107% in [5]; 81% in experiment [6]. Besides, the growth in experiment [7] is 102%; in [8] it was 117%; in [9] it was 98.6%.

As to `C=CCn1cc(-c2nc3ccccc3s2)c2cc(-c3ccc4c5c(cccc35)C(=O)N(CCN3CCNCC3)C4=O)ccc21`, the growth in [1] is 86.3%; in experiment [2] it was 63.9%; in experiment [3] it was 97.5%; in experiment [4] it was 82.7%; in experiment [5], 89%; in experiment [6], 72.1%. Besides, the growth in experiment [7] was 92.4%; in experiment [8] it was 85%.

Turning to `C=C1C(=O)O[C@H]2[C@H]1CC/C(Cn1cc(CNC(=O)c3cc4ccccc4[nH]3)nn1)=C\CC[C@@]1(C)O[C@@H]21`, the growth in [1] was 84.1%; in experiment [2] it was 101%; in experiment [3], 94.7%; in experiment [4], 101%; in [5], 101%; in experiment [6], 32.2%. The figures for the growth in [7], in experiment [8] and in experiment [9] were -65% (active), 93.4% and 66.1%, respectively.

Turning to `CN(C)CC(C(=O)c1ccccc1)c1ccccc1` (stereo unspecified), the growth in experiment [1] was 58.2%; in [2], 47.4%; in experiment [3], 106%; in experiment [4], 43.7%; in experiment [5], 79.5%; in experiment [6], -0.711% (active). Besides, the growth is -77.5% (active) in [7], 71.4% in experiment [8] and 74% in experiment [9].

Consider `O=C(Nc1ccncc1)C(=O)c1cn(S(=O)(=O)c2ccc(Cl)cc2)c2ccccc12`, for which the growth in [1] was 30.7%; in [2], 78.3%; in experiment [3] it was 80.6%; in experiment [4], 31.4%; in experiment [5], 71.9%; in [6], 32.8%. For the same molecule, the growth is -2.79% (active) in experiment [7], 73.9% in experiment [8], 34.9% in experiment [9] and 106% in experiment [10].

With `CCCCCCCC[C@@H](O)CC(=O)N[C@@H](CC(N)=O)C(=O)N[C@@H](CCC(N)=O)C(=O)N[C@@H](CC(=O)c1cc(C)cc(O)c1C(=O)c1c(O)cccc1O)CC(C)C`, the growth in experiment [1] is 23.5%; in experiment [2] it was 89.1%; in experiment [3], 86.8%; in [4], 6.71% (active); in [5] it was 23.4%; in experiment [6] it was -17.8% (active). Besides, the growth is -22.5% (active) in experiment [7], 60.1% in experiment [8] and 11.6% in experiment [9].

Turning to `COC(=O)C(Sc1ccc(Cl)cc1)C1SC(=S)N(Cc2ccccc2)C1=O` (stereo unspecified), the growth in experiment [1] was 97.3%; in [2] it was 116%; in [3], 105%; in [4], 95.1%; in experiment [5], 107%; in [6], 104%. Further, the growth in experiment [7] was 96.7%; in experiment [8] it was 98.2%; in [9], 103%; in experiment [10], 117%.

`O=C(NCCCNc1nccc(-n2ccc3cccnc32)n1)c1c(F)cccc1F`: the growth in experiment [1] is 101%; in [2], 99.4%; in experiment [3] it was 103%; in [4], 101%; in experiment [5], 104%; in [6], 110%. Moreover, the growth in [7] was 101%; in experiment [8] it was 102%; in experiment [9], 98%; in experiment [10], 113%.

For the molecule `COc1ccc(NC(=O)c2cc(OC)c(OC)c(OC)c2)cc1O`, the growth in experiment [1] is 52.2%; in [2] it was 99.9%; in experiment [3], 68.2%; in experiment [4], 35.1%; in [5], 17.2%; in [6], 37.4%. Further, the growth was -41% (active) in [7], 48.6% in [8], 38.5% in experiment [9] and 40.4% in [10].

Regarding `Clc1ccc2c(NC3CCC(NC4CCCCC4)CC3)ccnc2c1` (stereo unspecified), the growth in experiment [1] was 68.1%; in experiment [2], 79.7%; in experiment [3], 109%; in experiment [4], 61.6%; in experiment [5] it was 77.5%; in experiment [6] it was 51.5%. For the same molecule, the growth was 62.2% in experiment [7], 65.6% in experiment [8], 59.8% in experiment [9] and -71.5% (active) in [10].

Consider `O=C(CN1CCN(c2cc3c(cc2F)c(=O)c(C(=O)N/N=C/c2ccccc2O)cn3C2CC2)CC1)N/N=C\c1ccccc1O`, for which the growth in [1] is 28.2%; in experiment [2] it was 36.4%; in experiment [3] it was 25.4%; in experiment [4], 24.5%; in experiment [5], 0.87% (active); in experiment [6], 52%. Moreover, the growth is 22.6% in experiment [7], 17.8% in [8], 7.83% (active) in [9] and 17.4% in experiment [10].
